Here are results for 40 sequences from the supplement of paper PMC6555819.

The subject of the assay is VDR:RXRa (NR concentration 270 nM, RXRa partner concentration 90 nM). The experiment in a line: PBM binding z-score (relative to random genomic background probes); higher = stronger binding; sequences stand for … in GC…GCGATTGACAGCGTAGAATGAAGG
The method, then:
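Protein-binding microarray (Agilent 4x180K custom design, double-stranded 60-nt probes: 5' GC cap, 34-nt variable region, 24-nt constant primer region; full probe sequence given). Purified or IVT nuclear receptor:RXRα heterodimers (3:1 NR:RXRα, mostly 270:90 nM) or homodimers were incubated for 1 h in PBS with 2% milk and no ligand, then detected with Alexa488 antibodies. Fluorescence from o1-orientation probes (~5 replicates averaged) was converted to z-scores against 500 random hg19 background probes. Variable regions are seed direct-repeat (DR0–DR5) sites, all their single-nucleotide variants and half-site ablations.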
Sequence CCTAGTTGGTCAAGGTCACAAACGCTATAGGTAC came in with a PBM binding z-score of 3.73.

In turn, ATACCAAGGTGATCGTGAGGTCGTTGCTACTAAC returned a PBM binding z-score of 3.4.

Regarding CCTACTGGGCCAAAAAGGTCATTGGTGCCGATAA, the PBM binding z-score was 5.2.

CCTAGCAGGCCAATCTGGGGCACTCAAGGCTTGA had a PBM binding z-score of -0.786.

ACAGACAGGTGTGTGAAGGTAACTCAGCTGGACG showed a PBM binding z-score of -0.572.

For ACTAGCAGGCCAAGTTTGGGTCACTCTAACAAAG, the PBM binding z-score was determined as 0.395.

GTACCAAGGTGTATAGGTCGTTGATGAGTAGGCG: the PBM binding z-score came out at 0.168.

The sequence CGAACTACGTCAAGGACAGTGAATCTCCGCACGC gave a PBM binding z-score of -0.475.

TCTTGTAGATCAATAGAGGTTAAGAACGTGCGCT displayed a PBM binding z-score of 1.27.

With ATCTCTAGGTAAGAGTCAGTTCAGTGAAGAACGC, the PBM binding z-score was determined as 0.748.

Sequence TAGCCTAGCTCATTGGGCCAGTATAGTACGCATC had a PBM binding z-score of -0.69.

As for ACAGTCAGGTGAGTGAAGGTAACTCAGCTGGACG, the PBM binding z-score was -0.663.

For the sequence GCGACTGGGGCAAAGCATGTTACCATAAGGTTGG, the PBM binding z-score is -0.497.

In the case of GCTAGTAGGCCATTTGGGTCACTCAATGACGGGC, the PBM binding z-score was determined as 0.995.

In turn, CAGCCTAGGTCAGGGCCACTATAGGAGGAACGTT registered a PBM binding z-score of 0.305.

CTTCCAAGGTCAGAGAGGTCAGTGAATGCCGAGT yielded a PBM binding z-score of 7.43.

Regarding GCAGACAGGTGAAACGCAGGTAATTCAGGGTGGC, the PBM binding z-score is -0.324.

The sequence ACTAGCAGGCCAAGTTTGGGTCACGCAAACAAAG displayed a PBM binding z-score of 1.36.

Regarding CTCGAAAGGTCGGTTGAGGTGAGTACACGGATAA, the PBM binding z-score is 2.84.

The sequence ATATATAGGTTAAGGGTCATTCAGGTTGGTTCGC came in with a PBM binding z-score of 6.11.

CCTGCTAGGTCGATGGTCAGCTAAAGCAGCTCGC: the PBM binding z-score is -0.292.

For the sequence CAAACTAGGTAACGAAAGGTCAAAGTCGAATGAC, the PBM binding z-score came to 4.87.

Regarding TCTAGCAGGCCAGAGGGCCACTCAAGAGGTACGG, the PBM binding z-score was -0.505.

Consider ATCGAAAGGTCGACGAGGCGAGTATACACCGTTT, for which the PBM binding z-score is 3.79.

In turn, GCTCGGAGTACAAGGTCAGAGCTTTGTCCGTAGA gave a PBM binding z-score of 1.48.

For TGAATGAGGTTATAAGATTAGGGAACGTTGCAAA, the PBM binding z-score was 1.12.

As to CCTTACGGGTCACTGACAGGTTATACCATTTGGA, the PBM binding z-score was 3.9.

CCTACCGGGCCAAAGGTCATTGATTCCAATGCTC gave a PBM binding z-score of 4.8.

Consider CCTCGGAGGACAGAAGGTCAGGGCTGTCCGCTTT, for which the PBM binding z-score was 0.967.

Sequence CAAACTAGGTCACACAGGTCAAAGTCCGTGCGTA gave a PBM binding z-score of 6.73.

In turn, CAAACTAGGTCAAGGTCAATGTCGGTTTGTGCCA returned a PBM binding z-score of 4.81.

GCTGCTAGGTCAGGTTGGTCAGCAAACGGGTACG yielded a PBM binding z-score of 0.616.

The sequence CCTTACGGGTCAATCCAGGTTATAGCATCGGAGT showed a PBM binding z-score of 4.64.

In the case of CCTGCTAGGTCATGGCCAGCTAATCTACAGTATG, the PBM binding z-score amounted to 1.43.

TAGCCTAGGTCAGATCAGGCCAGTATACGCTATA came in with a PBM binding z-score of 0.996.

Take CAAACTAGGTCACGAAAGGTCAAAGTCGAATGAC: the PBM binding z-score was determined as 6.91.

TCTAGTTGGTCAAAGTTCACACACTCGAAATGCG displayed a PBM binding z-score of 4.44.

On to GTACCAAGGTGAATAGGTCGTTGAGGAGTAGGCG, for which the PBM binding z-score amounted to 0.845.

GCTATTAGTTGAAGGGGCAACCGAATGATTCTCG showed a PBM binding z-score of -0.246.

GCAGACAGGTGAAACTCAGGTAACTCAGGGTGGC gave a PBM binding z-score of -0.101.
